# From ChEMBL document CHEMBL3433997, “St. Jude Leishmania screening dataset” (2016)
# Target: Solute carrier family 2, facilitated glucose transporter member 1 (Homo sapiens) (UniProt P11166)
# Assay: ST_JUDE_LEISH: Cytotoxicity at 2uM final concentration against transgenic Leishmania Mexicana promastigotes LmGLUT1 that are glucose transport deficient and complemented with the human glucose transporter GLUT1. Activity is measured by DNA content using SYBR green in vitro
# Assay type: functional
# Chain of Solute carrier family 2, facilitated glucose transporter member 1 (Homo sapiens) (P11166 whole entry): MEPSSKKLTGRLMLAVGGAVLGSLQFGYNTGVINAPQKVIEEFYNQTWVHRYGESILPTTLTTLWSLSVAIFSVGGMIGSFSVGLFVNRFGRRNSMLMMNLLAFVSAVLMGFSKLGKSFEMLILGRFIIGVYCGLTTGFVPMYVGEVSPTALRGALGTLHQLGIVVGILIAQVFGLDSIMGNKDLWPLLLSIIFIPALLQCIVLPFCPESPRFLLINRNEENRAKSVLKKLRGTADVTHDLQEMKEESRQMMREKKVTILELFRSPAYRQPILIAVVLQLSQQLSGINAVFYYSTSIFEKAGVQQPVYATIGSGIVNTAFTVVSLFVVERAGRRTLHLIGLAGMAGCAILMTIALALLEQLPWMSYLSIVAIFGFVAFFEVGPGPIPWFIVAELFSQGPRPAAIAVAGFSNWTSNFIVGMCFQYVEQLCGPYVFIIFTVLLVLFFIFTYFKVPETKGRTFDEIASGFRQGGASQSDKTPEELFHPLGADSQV
row,SMILES,inhibition [%]
1,CC1(C)NC(N)=NC(=N)N1OCCCNC(=O)c1ccc(C(=O)NCCCON2C(=N)N=C(N)NC2(C)C)cc1,0.28
2,COc1ccc2nccc(N3CCC(CCNCc4cc5c(cn4)OCCO5)CC3)c2c1,7.15
3,COc1ccc2nccc([C@@H](O)CN3CCC(NC(=O)c4cc5c(Cl)cc(Cl)cc5[nH]4)CC3)c2c1,5.68
4,O=C(CCc1nc2c(cnn2-c2ccccc2)c(=O)[nH]1)NC1CCSc2ccccc21 (stereo not drawn),0.18
5,O=S(=O)(Nc1cccc(CCN2CCCCC2CCN2CCCC2)c1)c1ccc2ccccc2c1 (stereo not drawn),0.63
6,CC(C)(C)N1CCC(N(Cc2ccc(-c3ccc(C(F)(F)F)cc3)cc2)C(=O)Cn2c(CCc3cccc(F)c3F)cc(=O)c3cccnc32)CC1,-0.12
7,CCCCN(CCCC)Cc1cc2ccccc2cc1O,3.46
8,CC(C)CCNC(=O)C1Cc2c([nH]c3ccc(Br)cc23)C2(CCN(Cc3ccccc3)CC2)N1 (stereo not drawn),104
9,COc1cc(NC(=O)Nc2ccc([N+](=O)[O-])cc2OC)c(OC)cc1Cl,16.6
10,CCOc1cc(C)ccc1C1CCN(CCN2CCC(CNC(=O)c3ccc(-c4ccc(C(F)(F)F)cc4)cc3)CC2)CC1,0.7
11,CC(=O)N(C)c1cccc(CNc2cc(C)nc(Nc3ccc(C)cc3)n2)c1,4.41
12,CN(C)CC(=O)NCC(NCCCNc1cc(=O)c2ccccc2[nH]1)c1cc(Br)cc(Br)c1 (stereo not drawn),5.5
13,CC(C)(CNC(=O)[C@@H]1CCCN(CCOc2ccc(Cl)cc2)C1)c1nc(-c2ccc(Cl)c(O)c2)c(-c2ccncc2)[nH]1,-1.34
14,O=C(Nc1ccc(Cl)cc1)Nc1cccc(-c2ccc(-c3nc4ccccc4[nH]3)cc2)c1,2.09
15,CCCN1CCN(c2ccc(NS(=O)(=O)c3ccc(C(=O)Nc4ccc(Cl)cc4)cc3)cc2)CC1,0.49
16,N=C(N)NN=Cc1c2ccccc2c(Cl)c2cc(Cl)ccc12,62.5
17,COC(=O)c1cccc(CNCc2ccc(-c3cccc(-c4nc5cc(C(F)(F)F)ccc5[nH]4)c3)cc2)c1,11.9
18,O=C1Nc2cccc3c2C1(CCCCN1CCC(c2c(-c4ccc(F)cc4)[nH]c4ccccc24)CC1)CCC3 (stereo not drawn),5.51
19,Cc1cn(CC(=O)Nc2cccc(-c3cccc(-c4nc5cc(C(F)(F)F)ccc5[nH]4)c3)c2)c(=O)[nH]c1=O,9.16
20,Cc1c(CC(=O)N(C)C2CCN(CCCCCNC(=O)/C=C/c3ccc(Cl)c(Cl)c3)CC2)sc2ccc(Cl)cc12,7.99

row,SMILES,inhibition [%]
1,Oc1ccc(CCNc2nc(NCCOc3cccc4ccccc34)nc(N3CCNCC3)n2)cc1,3.36
2,CCN(CC)Cc1cc(Nc2ccnc3cc(Cl)ccc23)ccc1O,-1.88
3,NC(=O)C1CCN(Cc2cccc(-c3cccc(-c4nc5cc(F)ccc5[nH]4)c3)c2)CC1,-0.94
4,O=C(Nc1ccc(Cl)cc1)Nc1ccc(-c2ccc(-c3nc4ccccc4[nH]3)cc2)cc1,2.4
5,CN1CCN(c2nc(NCCc3ccc(O)cc3)nc(NCc3ccccc3-c3ccc(C(F)(F)F)cc3)n2)CC1,1.59
6,COc1ccc(NC(=O)/C=C/c2ccc(-c3ccc(-c4noc(C)n4)cc3)cc2)cc1OCCN(C)C,-0.19
7,CC(=O)Nc1ccc(C2NC(=O)NC(c3ccccc3)=C2c2nc3ccccc3s2)cc1 (stereo not drawn),3.15
8,Cc1cc(N(C)C2CCN(CC3CCCCC3)C2)nc(Nc2ccc(Cl)cc2)n1 (stereo not drawn),7.35
9,O=C(Nc1cccc(CN2CCCN(Cc3cccc(O)c3)CC2)c1)c1ccc(-c2ccccc2)cc1,-3.92
10,COc1cc2nc(N3CCC(CNC(=O)/C=C/c4ccccc4F)CC3)nc(N)c2cc1OC,8.22
11,O=C(N[C@@H](CC1CCCCC1)C(=O)NCc1cccc(C(F)(F)F)c1)c1ccc(O)c(-c2ccc(Cl)c(Cl)c2)c1,1.91
12,CCOc1ccc2[nH]c(C)cc(=NN=Cc3ccncc3)c2c1,0.75
13,Cc1ccc(Cn2ncc(N3CCCNCC3)c(Cl)c2=O)cc1NC(=O)Nc1ccc(-c2ccccc2)cc1,3.82
14,CCc1cccc(C)c1-n1nc(-c2cc(C(C)(C)C)oc2C)cc1N,2.34
15,CC(CN(C)C)C(=O)Nc1cccc(-c2cccc(-c3nc4ccccc4[nH]3)c2)c1 (stereo not drawn),-0.1
16,CCCCNC[C@@H](O)[C@H](Cc1ccccc1)NC(=O)c1cc2c3c(c1)c(CC)cn3CCS(=O)(=O)N2C,2.53
17,O=C(Nc1ccc2nc3n(c(=O)c2c1)CCCCC3)C(=O)N1CCN(c2ccc(F)cc2)CC1,7.33
18,C[C@H](Nc1nc(C(Oc2ccccc2)c2ccccc2)nc2[nH]ncc12)c1ccccc1 (stereo partly drawn),3.69
19,Cc1cc(CN2CCC(Nc3ncc(-c4ccsc4)c4nc(C(F)(F)F)ccc34)CC2)no1,5.49

# Target: Hexose transporter 1 (Plasmodium falciparum) (UniProt O97467)
# Assay: ST_JUDE_LEISH: Cytotoxicity at 2uM final concentration against transgenic Leishmania Mexicana promastigotes LmPfHT that are glucose transport deficient and complemented with the Plasmodium falciparum hexose transporter. Activity is measured by DNA content using SYBR green in vitro
# Assay type: functional
row,SMILES,inhibition [%]
1,CC1(C)NC(N)=NC(=N)N1OCCCNC(=O)c1ccc(C(=O)NCCCON2C(=N)N=C(N)NC2(C)C)cc1,0.77
2,COc1ccc2nccc(N3CCC(CCNCc4cc5c(cn4)OCCO5)CC3)c2c1,8
3,COc1ccc2nccc([C@@H](O)CN3CCC(NC(=O)c4cc5c(Cl)cc(Cl)cc5[nH]4)CC3)c2c1,7.48
4,O=C(CCc1nc2c(cnn2-c2ccccc2)c(=O)[nH]1)NC1CCSc2ccccc21 (stereo not drawn),1.79
5,O=S(=O)(Nc1cccc(CCN2CCCCC2CCN2CCCC2)c1)c1ccc2ccccc2c1 (stereo not drawn),-0.31
6,CC(C)(C)N1CCC(N(Cc2ccc(-c3ccc(C(F)(F)F)cc3)cc2)C(=O)Cn2c(CCc3cccc(F)c3F)cc(=O)c3cccnc32)CC1,-1.34
7,CCCCN(CCCC)Cc1cc2ccccc2cc1O,4.13
8,CC(C)CCNC(=O)C1Cc2c([nH]c3ccc(Br)cc23)C2(CCN(Cc3ccccc3)CC2)N1 (stereo not drawn),103
9,COc1cc(NC(=O)Nc2ccc([N+](=O)[O-])cc2OC)c(OC)cc1Cl,9.29
10,CCOc1cc(C)ccc1C1CCN(CCN2CCC(CNC(=O)c3ccc(-c4ccc(C(F)(F)F)cc4)cc3)CC2)CC1,2.7
11,CC(=O)N(C)c1cccc(CNc2cc(C)nc(Nc3ccc(C)cc3)n2)c1,4.95
12,CN(C)CC(=O)NCC(NCCCNc1cc(=O)c2ccccc2[nH]1)c1cc(Br)cc(Br)c1 (stereo not drawn),5.13
13,CC(C)(CNC(=O)[C@@H]1CCCN(CCOc2ccc(Cl)cc2)C1)c1nc(-c2ccc(Cl)c(O)c2)c(-c2ccncc2)[nH]1,2.16
14,O=C(Nc1ccc(Cl)cc1)Nc1cccc(-c2ccc(-c3nc4ccccc4[nH]3)cc2)c1,1.83
15,CCCN1CCN(c2ccc(NS(=O)(=O)c3ccc(C(=O)Nc4ccc(Cl)cc4)cc3)cc2)CC1,0.84
16,N=C(N)NN=Cc1c2ccccc2c(Cl)c2cc(Cl)ccc12,26.4
17,COC(=O)c1cccc(CNCc2ccc(-c3cccc(-c4nc5cc(C(F)(F)F)ccc5[nH]4)c3)cc2)c1,11
18,O=C1Nc2cccc3c2C1(CCCCN1CCC(c2c(-c4ccc(F)cc4)[nH]c4ccccc24)CC1)CCC3 (stereo not drawn),5.23
19,Cc1cn(CC(=O)Nc2cccc(-c3cccc(-c4nc5cc(C(F)(F)F)ccc5[nH]4)c3)c2)c(=O)[nH]c1=O,8.95
20,Cc1c(CC(=O)N(C)C2CCN(CCCCCNC(=O)/C=C/c3ccc(Cl)c(Cl)c3)CC2)sc2ccc(Cl)cc12,0.91

row,SMILES,inhibition [%]
1,Oc1ccc(CCNc2nc(NCCOc3cccc4ccccc34)nc(N3CCNCC3)n2)cc1,0.4
2,CCN(CC)Cc1cc(Nc2ccnc3cc(Cl)ccc23)ccc1O,2.29
3,NC(=O)C1CCN(Cc2cccc(-c3cccc(-c4nc5cc(F)ccc5[nH]4)c3)c2)CC1,1.68
4,O=C(Nc1ccc(Cl)cc1)Nc1ccc(-c2ccc(-c3nc4ccccc4[nH]3)cc2)cc1,3.97
5,CN1CCN(c2nc(NCCc3ccc(O)cc3)nc(NCc3ccccc3-c3ccc(C(F)(F)F)cc3)n2)CC1,2.22
6,COc1ccc(NC(=O)/C=C/c2ccc(-c3ccc(-c4noc(C)n4)cc3)cc2)cc1OCCN(C)C,2.25
7,CC(=O)Nc1ccc(C2NC(=O)NC(c3ccccc3)=C2c2nc3ccccc3s2)cc1 (stereo not drawn),0.83
8,Cc1cc(N(C)C2CCN(CC3CCCCC3)C2)nc(Nc2ccc(Cl)cc2)n1 (stereo not drawn),5.97
9,O=C(Nc1cccc(CN2CCCN(Cc3cccc(O)c3)CC2)c1)c1ccc(-c2ccccc2)cc1,-2.77
10,COc1cc2nc(N3CCC(CNC(=O)/C=C/c4ccccc4F)CC3)nc(N)c2cc1OC,7.84
11,O=C(N[C@@H](CC1CCCCC1)C(=O)NCc1cccc(C(F)(F)F)c1)c1ccc(O)c(-c2ccc(Cl)c(Cl)c2)c1,1.58
12,CCOc1ccc2[nH]c(C)cc(=NN=Cc3ccncc3)c2c1,0.8
13,Cc1ccc(Cn2ncc(N3CCCNCC3)c(Cl)c2=O)cc1NC(=O)Nc1ccc(-c2ccccc2)cc1,4.05
14,CCc1cccc(C)c1-n1nc(-c2cc(C(C)(C)C)oc2C)cc1N,1.75
15,CC(CN(C)C)C(=O)Nc1cccc(-c2cccc(-c3nc4ccccc4[nH]3)c2)c1 (stereo not drawn),-0.62
16,CCCCNC[C@@H](O)[C@H](Cc1ccccc1)NC(=O)c1cc2c3c(c1)c(CC)cn3CCS(=O)(=O)N2C,4.07
17,O=C(Nc1ccc2nc3n(c(=O)c2c1)CCCCC3)C(=O)N1CCN(c2ccc(F)cc2)CC1,9.84
18,C[C@H](Nc1nc(C(Oc2ccccc2)c2ccccc2)nc2[nH]ncc12)c1ccccc1 (stereo partly drawn),1.72
19,Cc1cc(CN2CCC(Nc3ncc(-c4ccsc4)c4nc(C(F)(F)F)ccc34)CC2)no1,6.03
